The results in this text go back to PubChem BioAssay (NCI).

This is part of a sample that, as a whole, favours compounds with a hit. Of some 83,000 tested, about 20% had one in any assay.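 For each line, cells grew in 96-well plates with the test compound present at a single concentration for 48 hours.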 Calls of active or inactive are those of the source.

The subject of the experiment is HS 578T breast. The experiment can be described thus: NCI-60 one-dose screen, 48 h (100 = growth as untreated, 0 = no growth, -100 = all killed). Conditions: 10 µM unless noted. How it is done: Growth inhibition of the HS 578T human tumor cell line is measured as a screen for anti-cancer activity. Cells are grown in 96 well plates and exposed to the test compound for 48 hours. Compounds are tested at a single concentration, which is 10^-5 M for most compounds. The reported endpoint is percent growth (GI% or GIPRCNT), where numbers from 0 - 100% represent growth inhibition, and numbers from -100% - 0 represent cell death. For example, a value of 40 represents 60% growth inhibition. A value of 0 means no net growth occurred over the course of the experiment. A value of -40 indicates 40% of cells at the beginning of the experiment died by the end of the experiment. A value of -100 means all cells are dead at the end of the experiment.
NCI-60 Human Tumor Cell Lines Screen was performed using the standard one-dose NCI protocol, which is described in more detail at https://dtp.cancer.gov/discovery_development/nci-60/default.htm.
Compounds with GIPRCNT values below 10 were considered active. Activity score was based on GIPRCNT using the following formula: […]
Score is 0 for GIPRCNT values of 100 or above, 50 for GIPRCNT values of 0, and 100 for GIPRCNT values of -100.
For `Clc1nc(-c2ccccn2)nc2sc3c(c12)CCCCCC3`, the growth is 91.3% (inactive).

For `CCN(CC)c1ccc(/C=C(\C#N)c2cc3ccccc3[nH]2)cc1`, the growth was 58.3% (inactive).

As to `COc1cc(C(F)(F)F)ccc1-c1cc(-c2ccc(F)cc2)n[nH]1`, the growth is 96.3% (inactive).

In the case of `Cn1c2c(cc(S(=O)(=O)c3ccccc3)c1=O)CCc1c-2cnn1-c1cccc(Cl)c1`, the growth is 92% (inactive).

Regarding `Clc1ccc2c(N3CCN(c4ccnc(NC5CCCCC5)n4)CC3)ccnc2c1`, the growth is 67.7% (inactive).

With `Cc1cc(NS(=O)(=O)c2ccc(NC(=O)COc3ccc(-c4cc5ccccc5[nH]4)cc3)cc2)no1`, the growth is 16.6% (inactive).

As to `OB(O)c1ccccc1`, the growth was 102% (inactive).

On to `O=C(CC(O)c1ccccc1)Nc1ccccn1` (stereo not given), for which the growth is 106% (inactive).

For the compound `C=CC(=O)N1CC2(CCC(n3nc(-c4ccc(Oc5ccccc5)cc4)c4c(N)ncnc43)CC2)C1`, the growth was -35.5% (active).

As to `O=C(NCc1ccco1)C1CCN(S(=O)(=O)c2ccc(Cl)cc2)CC1`, the growth was 68.9% (inactive).

For the compound `CCCCCn1c(=N)n(CC(O)COc2cccc(C)c2)c2ccccc21` (stereo not given), the growth is -0.161% (active).

As to `COc1ccc(NC(=O)c2ccc3c(c2)nc(-c2ccc(Cl)cc2)n3-c2cc(C(C)(C)C)[nH]n2)cc1`, the growth is 62% (inactive).

For the compound `COc1cc(/C=C/C(=O)C2=C(/C=C/c3ccc(O)c(OC)c3)NC(=O)NC2c2ccc(O)c(OC)c2)ccc1O` (stereo not given), the growth is 81% (inactive).

In the case of `O=c1c2c(=NCCN3CCCC3)cc3c(=O)n(CCCN4CCOCC4)c(=O)c4c(-c5ccc(CN6CCCC6)cc5)cc(c(O)n1CCCN1CCOCC1)c2c4-3`, the growth was -26.3% (active).

For `COc1ccc(C2SC(C)C(=O)N2CCc2cccs2)cc1OC` (stereo not given), the growth was 95.4% (inactive).

In the case of `ONc1nc(NO)c2[nH]cnc2n1`, the growth was 108% (inactive).

As for `CCCCC/C=C\C/C=C/CCCCCCCCNC(=O)Nc1ccc([N+](=O)[O-])cc1`, the growth is 88.2% (inactive).

For `Cc1cc(Cl)c2c(Cl)ccc(Cl)c2n1`, the growth was 119% (inactive).

In the case of `COC(=O)c1c2c(c(C)[n+]([O-])c1C)C(=O)C=C(NCc1ccc(F)cc1)C2=O`, the growth was -16.6% (active).

`c1ccc(-c2n(Cc3ccc4ccccc4n3)c3ccccc3[n+]2Cc2ccc3ccccc3n2)cc1`: the growth is 2.04% (active).

Regarding `CC1=C(C/C=C(\C)CCC[C@H](C)CCC[C@H](C)CCCC(C)C)C(=O)c2ccccc2C1=O`, the growth is 105% (inactive).

Take `Nc1ccccc1-c1n[nH]c(=O)[nH]c1=O`: the growth was 92.7% (inactive).

As to `CC1(C)N=C(N)N=C(N)N1c1cccc(/C=C/C=C/c2cccc([N+](=O)[O-])c2)c1`, the growth is 95% (inactive).

In the case of `N#CCCN1CCN(CCC#N)C1=S`, the growth is 104% (inactive).

For `Cc1ccc(S(=O)(=O)N2CCc3ccc(O)c4c3C2Cc2ccc3c(c2-4)OCO3)cc1` (stereo not given), the growth was 47.5% (inactive).

Consider `Cc1cc(O)cc2c1[C@H]1CC[C@]3(C)[C@@H](O)CC[C@H]3[C@@H]1C=C2`, for which the growth was 86.5% (inactive).

As for `C[C@@H](Oc1cc(-c2cnn(C3CC4(CNC4)C3)c2)cnc1N)c1c(Cl)ccc(F)c1Cl`, the growth was 41.6% (inactive).

Take `COc1ccc(-n2ncc3c2ccc2cc(S(=O)(=O)c4ccccc4)c(=O)n(C)c23)cc1`: the growth was 49.5% (inactive).

Regarding `O=C1NC(=S)S/C1=C\c1cccc([N+](=O)[O-])c1`, the growth is 118% (inactive).

As to `COC(=O)c1c2c(c(C)[n+]([O-])c1C)C(=O)C(NCc1ccc(O)cc1)=CC2=O`, the growth is -22.5% (active).

`COc1c(Cl)ccc2c(-c3nc4cc(Cl)c(F)cc4s3)cc(=O)oc12`: the growth was 100% (inactive).

`Fc1ccccc1Nc1ccc2nnc(-c3ccncc3)n2n1`: the growth is 105% (inactive).

Turning to `CCCCCCCC/C=C\CCCCCCCCOc1cccc(CC(=O)NCC[N+](C)(C)C)c1`, the growth is 78.4% (inactive).

Take `COc1cc(C2C3=C(COC3=O)N(CCO)c3cc4c(cc32)OCO4)cc(OC)c1O` (stereo not given): the growth was 3.31% (active).

With `COc1ccc(S(=O)(=O)ON=C2C=C(C)C(=O)C(C)=C2)cc1`, the growth was 101% (inactive).

For `CC(C)NCC(O)COc1ccc(CCOCC2CC2)cc1` (stereo not given), the growth is 109% (inactive).

On to `CC(C)(C)[Si](C)(C)OC1[C@@H](COC(N)=O)O[C@@H](n2cnc3c(N)ncnc32)[C@H]1O[Si](C)(C)C(C)(C)C` (stereo not given in full), for which the growth is 88.5% (inactive).

Regarding `NS(=O)(=O)c1ccc(C(=O)N/N=C(\CS(=O)(=O)c2ccccc2)c2cc3cc(Br)ccc3o2)cc1`, the growth is 80.7% (inactive).

As to `COc1ccc(CSc2nc3cc(OC)c(OC)cc3c(=O)n2-c2ccc(Cl)cc2)cc1`, the growth was 97.1% (inactive).

For the compound `c1ccc(-c2nc(N3CCOCC3)c3c4c(sc3n2)CCCCCC4)nc1`, the growth is 53.4% (inactive).
